Many of the other results were omitted from the sample, so hits are more common in it than they were.
Pf Dd2 inh: inhibitors of Plasmodium falciparum Dd2 growth; P. falciparum Dd2 growth, SYBR Green, 72 h; Potency, µM (doses to about 28.9 µM), inactives show top-dose activity, negative = inhibition, most hits filed as inhibitors; actives 4.3% (n = 120,000); AID 1347417; active means well fitted inhibition curve with a large enough effect;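 further: plate controls were DMSO vehicle for no effect and reference drug for full effect; nearly all actives have a fitted effect of over 65% in size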
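Infected erythrocytes (Dd2, 0.3% parasitemia, 2.5% hematocrit final) are added to compound in RPMI-1640/Albumax II medium, grown 72 h at 37C in low oxygen, then lysed with saponin/Triton-X containing SYBR Green and read by fluorescence.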
* hit, by the source's call; [ ] = remark or other dose. Potency means the concentration at half of the fitted maximal effect.

`CC(=O)Nc1cccc(-c2cc3c(ccn3C)c(C(=O)NCCc3cnc[nH]3)n2)c1` gave Pf Dd2 inh 5.01µM*.
Screening CC(C)(Oc1ccccc1)C(=O)N1CCCn2nc(C(=O)N3CCOCC3)cc2C1 returned Pf Dd2 inh 4.1%.
CCN1CCN(CCNC(=O)C2CCCCC(=O)N2Cc2ccccc2)CC1 (centres undefined) was read as Pf Dd2 inh -3.4%.
Screening CCNC(=O)N(C1CC1)C1CCOC2(CCN(C(=O)Cc3cccc(F)c3)CC2)C1 (centres undefined) returned Pf Dd2 inh -13.1%.
`CCn1c2ccc(F)cc2c2nnc(SCCN3CCCCC3)nc21` gave Pf Dd2 inh 12.6µM*.
Cn1ncc(N2CCC(NC(=O)C3CCC3)CC2)cc1=O was read as Pf Dd2 inh 9.1%.
`CNC(=O)[C@@H]1CN(C(=O)c2ccc(C)c(C)c2)C[C@H]1CO` gave Pf Dd2 inh 15.2%.
`CC(C)C1c2nccn2CCCN1C(=O)CCn1cccn1` (centres undefined) gave Pf Dd2 inh -15.1%.
For CC1(NC(=O)C2CC2)CN(Cc2nc(-c3ccccc3)cs2)C1 the results were Pf Dd2 inh inactive.
For O=C(c1ccc(Cl)cc1)N1CCC2(CC1)CN[S+](=O)([O-])c1cccnc1O2 the results were Pf Dd2 inh 8.1%.
`CC(=O)N[C@H]1CC[C@]2(C)CC[C@@H](C(C)C(=O)NC3CCCC3)[C@H](O)[C@H]2[C@@H]1C` (some centres undefined) gave Pf Dd2 inh 0.9%[44.1 µM].
For CCN(CC)C(=O)CCc1c(C)nn(-c2ccccc2)c1Oc1ccccc1 the results were Pf Dd2 inh 10µM*.
Screening NS(=O)(=O)c1ccc(CCNCC2(O)CCNC2)cc1 (centres undefined) returned Pf Dd2 inh 6.4%.
Screening CCCCCC(=O)Nc1nc2c(s1)C[C@@H]1[C@](C)(CO)[C@H](O)CC[C@@]1(C)[C@@H]2CC(=O)NCc1ccccc1 returned Pf Dd2 inh -6.2%.
For CN(CCCc1nccn1C)C(=O)c1cn(CCC2CCCCN2)nn1 (centres undefined) the results were Pf Dd2 inh -18.6%.
For Cc1ccccc1Oc1ncccc1CNCc1cc2c(cc1Cl)OCO2 the results were Pf Dd2 inh inactive.
Screening Cc1ccc(C2Cn3nnc(-c4nc(-c5ccccc5)no4)c3CO2)c(C)c1 (centres undefined) returned Pf Dd2 inh -20.3%.
For Cc1cccc(-n2ccnc2SCC(=O)Nc2ccc(F)cc2F)c1C the results were Pf Dd2 inh 3.5%.
COc1ccc(-c2cc(N3CCC(NC(=O)c4ccc(C)c(C)c4)CC3)n[nH]2)cc1 was read as Pf Dd2 inh inactive.
For CC(=O)N1CCN(c2nc3c(s2)CC(C(=O)NC2CCCCC2)CC3)CC1 (centres undefined) the results were Pf Dd2 inh inactive.
`COc1ccccc1N1CCN(C(=O)Cn2c(=O)nc(-c3ccccc3)c3ccccc32)CC1` gave Pf Dd2 inh 11.2µM*.
For CCOC(=O)c1c(NC(=O)c2ccc(C)c(C)c2)sc2c1CCCCC2 the results were Pf Dd2 inh -5.9%.
For CC(C)c1ccc(CC(=O)N2CCCc3ncc(C(=O)N(C)c4ccccc4)cc32)cc1 the results were Pf Dd2 inh inactive.
For Cc1nc(CN2CC3(CCN(C)C3)c3cc(C(=O)NCCc4ccccc4)ccc32)cs1 (centres undefined) the results were Pf Dd2 inh 11.2µM*.
Screening CCCN(CC1CCOC1)C(=O)Nc1cccc(CC)c1 (centres undefined) returned Pf Dd2 inh 13.6%[5.79 µM].
CCC(Sc1nc2ccccc2c2nc(CCn3cncc3C)nn12)C(=O)Nc1cccc(OC)c1 (centres undefined) was read as Pf Dd2 inh 7.08µM*.
For O=C(Cc1c[nH]c2ncc(-c3cccnc3)cc12)NCc1ccccc1 the results were Pf Dd2 inh 5.62µM*.
For COc1ccc(C(=O)N2CCC(N3CC4CCCN4C3=O)CC2)cc1 (centres undefined) the results were Pf Dd2 inh 16.4%.
For Cc1cccc(-c2noc([C@@H]3Cc4nc[nH]c4CN3C(=O)Nc3cccc(F)c3)n2)c1 the results were Pf Dd2 inh 12.6µM*.
For O=C(NCCc1ccc(Cl)cc1)c1ccc2c(c1)N(Cc1ccccc1)CCS2 the results were Pf Dd2 inh 1.1%.
`Cc1nc(-c2cn(C3CCCN(C(=O)COc4ccccc4)C3)nn2)no1` (centres undefined) gave Pf Dd2 inh inactive.
`Cc1ccccc1C(=O)N1CCn2c(nn(-c3ccc(F)cc3)c2=O)C1` gave Pf Dd2 inh -2.4%[44.1 µM].
Screening Cn1cnc(C(=O)N2CCC(N3C(=O)C(OCC4CC4)C34CCOCC4)CC2)c1 (centres undefined) returned Pf Dd2 inh 0.5%.
`Cc1ccc(Cc2nc3ccccc3nc2SCC(=O)N2CCN(c3ccc(F)cc3)CC2)cc1` gave Pf Dd2 inh 19.9%.
`COCCOCC1(CNC(=O)C2CCCC2)C[C@@H](O)[C@@H](O)C1` (some centres undefined) gave Pf Dd2 inh 12.8%[44.1 µM].
For COC[C@]1(O)CCN(C(=O)c2ccc3c(c2)CCC3)CC1(C)C the results were Pf Dd2 inh -9.3%.
`COc1ccc(NC(=O)c2ccc3c(c2)CCN3S(=O)(=O)c2ccc(C)cc2)cc1Cl` gave Pf Dd2 inh 8.91µM*.
O=C1[C@@H]2C[C@@H](CN2C2COC2)Oc2ccccc2N1Cc1ccccn1 was read as Pf Dd2 inh -5.4%[44.1 µM].
For Cc1ccc(CN2C(=O)NC3(CCCN(C(=O)c4ccc(F)c(Cl)c4)C3)C2=O)cc1 (centres undefined) the results were Pf Dd2 inh 7.08µM*.
COc1cccc(C(=O)NCC2(COc3ccccc3)C[C@@H](O)[C@@H](O)C2)c1 (some centres undefined) was read as Pf Dd2 inh inactive.
`CCn1cc(C(=O)NCc2ccccc2Cl)c(=O)c2cc(S(=O)(=O)N3CCCCC3)ccc21` gave Pf Dd2 inh 0.8%.
Cc1noc(-c2nc(-c3ccc(N(C)C)cc3)no2)n1 was read as Pf Dd2 inh -24.0%.
COc1cc(-c2onc(C)c2C(=O)NCCSC)cc(OC)c1OC was read as Pf Dd2 inh inactive.
Screening Cn1ccc(C(=O)N2CCC(N3CCCC(C(=O)N4CCCC4)C3)CC2)n1 (centres undefined) returned Pf Dd2 inh 11.2%.
Screening COC(=O)c1cnc2c(c1)n(CCCn1cnnn1)c(=O)n2C1CCCCC1 returned Pf Dd2 inh 13.5%.
For COc1cc(C)c2c(c1C)C[C@H](C(C)C(=O)N1CCSCC1)CC2 (some centres undefined) the results were Pf Dd2 inh -24.8%[44.1 µM].
Screening COCC1CN(C(C)=O)CC12CCN(S(=O)(=O)c1cccs1)CC2 (centres undefined) returned Pf Dd2 inh -5.0%.
For CN1CCN(C(=O)CC[C@H]2CNC(=O)[C@@H]3[C@@H](CCN3C3CCOCC3)N2C)CC1 the results were Pf Dd2 inh 0.5%[44.1 µM].
Screening O=C(c1ccncc1)N1CCCN(Cc2cccnc2)c2ccccc21 returned Pf Dd2 inh inactive.
Screening CC(=O)N1CCN(c2nc3c(s2)CC(C(=O)NCc2ccccc2C)CC3)CC1 (centres undefined) returned Pf Dd2 inh inactive.
`CCCCNc1sc(S(=O)(=O)CC)nc1S(=O)(=O)c1ccc(C)cc1` gave Pf Dd2 inh 11.2µM*.
`COc1ccc(CN2CCN3C(=O)N(Cc4ccccc4)C[C@H]3C2)cc1` gave Pf Dd2 inh inactive.
CN1CCC(NC[C@H]2O[C@@H]3C[C@@H](CC(=O)N4CCC(F)(F)C4)O[C@@H]3[C@@H]2O)CC1 was read as Pf Dd2 inh 12.5%[44.1 µM].
For O=C(Cc1cccc(Cl)c1)N1CCCC(c2nn(-c3cccc(Cl)c3)c(=O)[nH]2)C1 (centres undefined) the results were Pf Dd2 inh 10µM*.
For CCc1cccc(NC(=O)CC2CCCN(c3cn[nH]c(=O)c3)C2)c1 (centres undefined) the results were Pf Dd2 inh 6.9%.

Screening data: PubChem BioAssay, National Center for Advancing Translational Sciences (NCATS)
